Test results: PubChem BioAssay (NCI)
About 83,000 compounds went through this panel and 20% of them were active in at least one assay; those are over-represented in the sample as a whole.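 Method: cells in 96-well plates; compound added at one concentration; 48 h incubation; percent growth measured; values under 10 scored active.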 Activity calls are given as the source filed them.

Experiments:
Assay in all cases: NCI-60 one-dose screen, 48 h (100 = growth as untreated, 0 = no growth, -100 = all killed)
Details in all cases: 10 µM unless noted
[1] = system: HCT-15 colon
[2] = system: HT29 colon
[3] = system: SNB-75 CNS
[4] = system: SNB-19 CNS
[5] = system: U251 CNS
[6] = system: PC-3 prostate
[7] = system: SK-MEL-5 melanoma
[8] = system: LOX IMVI melanoma
[9] = system: SK-MEL-28 melanoma
[10] = system: SK-MEL-2 melanoma
[11] = system: EKVX NSCLC
[12] = system: SN12C renal
[13] = system: UO-31 renal
[14] = system: TK-10 renal
[15] = system: ACHN renal
[16] = system: CAKI-1 renal
[17] = system: A498 renal
[18] = system: CCRF-CEM leukemia
[19] = system: MOLT-4 leukemia

Measured: growth

Cc1ccc(N(CC(=O)Nc2ccc(S(=O)(=O)NC3CCN(C)CC3)cc2)S(=O)(=O)c2ccc(Cl)cc2)cc1
active: [7] -9.84% | [8] -58.1% | [9] -68.3%
inactive: [1] 90.6% | [2] 10.2% | [3] 58.7% | [4] 88.3% | [5] 19.5% | [6] 84.1% | [10] 104% | [11] 99.4% | [12] 85% | [13] 83.3% | [14] 105% | [15] 96.6% | [16] 89% | [17] 84.6% | [18] 20.9% | [19] 70.5%

COC(=O)[C@]12CC[C@@H](C)[C@H](C)[C@@H]1C1=CC[C@@H]3[C@@]4(C)C[C@@H](O)[C@H](O)[C@@](C)(CO)C4=CC[C@@]3(C)[C@]1(C)CC2
active: [1] -60.8% | [2] -36.6% | [3] -58.7% | [4] -80.4% | [5] -85.4% | [6] -85.1% | [7] -98.6% | [8] -100% | [9] -81% | [10] -36.9% | [11] -71.8% | [12] -71.5% | [13] -48.9% | [14] -17.7% | [15] -83.7% | [16] -10.2% | [17] -94.7% | [18] -33.6% | [19] -47.4%

CN(C)c1ccc(C(=O)c2ccc(N(C)C)c(N)c2)cc1N
inactive: [1] 26% | [4] 45.3% | [5] 34.4% | [6] 49.3% | [8] 53.9% | [9] 61.9% | [10] 61.6% | [11] 50.9% | [12] 49.7% | [13] 64.9% | [14] 67.3% | [15] 50.5% | [16] 41% | [17] 25% | [18] 36.4% | [19] 24.4%
active: [2] 9.95% | [3] -11.3% | [7] 3.25%

COC(c1ccccc1)(c1ccccc1)c1ccccc1
inactive: [1] 104% | [2] 100% | [3] 87.7% | [4] 96% | [5] 107% | [6] 102% | [7] 103% | [8] 99.2% | [9] 109% | [10] 118% | [11] 85.3% | [12] 97% | [13] 105% | [14] 123% | [15] 101% | [16] 72.1% | [17] 104% | [18] 131% | [19] 123%

C=CC(=O)N[C@H](Cc1ccc(-c2cc(Cl)cc(Cl)c2)cc1)[C@H](O)[C@@H](O)C(=O)O
inactive: [1] 96% | [2] 81.5% | [3] 87% | [4] 99.5% | [5] 80.2% | [6] 63.9% | [7] 91.6% | [8] 95.6% | [9] 106% | [10] 90% | [11] 90% | [12] 98.5% | [13] 86.8% | [14] 81.7% | [15] 101% | [16] 84% | [17] 80.6% | [18] 80.2% | [19] 102%

Cn1cnc2c1c(=O)n(CCC(=O)Nc1ccc(F)cc1)c(=O)n2C
inactive: [1] 104% | [2] 86.6% | [3] 94.6% | [4] 105% | [5] 96.2% | [6] 91.1% | [7] 107% | [8] 102% | [9] 110% | [10] 105% | [11] 107% | [12] 102% | [13] 92.7% | [14] 92.7% | [15] 114% | [16] 93.7% | [17] 96.8% | [18] 99.5% | [19] 106%

OCC(CO)(CCl)CCl
inactive: [1] 109% | [2] 96.6% | [3] 96.8% | [4] 98.7% | [5] 84.8% | [6] 80.2% | [7] 104% | [8] 98.2% | [9] 103% | [10] 87.8% | [11] 104% | [12] 98.3% | [13] 104% | [14] 95% | [15] 104% | [16] 95% | [17] 111% | [18] 90.4% | [19] 91.1%

CC(=O)OC(C)COc1ccc(-c2ccccc2)cc1 (centres undefined)
inactive: [1] 107% | [2] 86% | [3] 89.6% | [4] 103% | [5] 76.4% | [6] 86.1% | [7] 99.8% | [8] 110% | [9] 104% | [10] 95% | [11] 101% | [12] 104% | [13] 106% | [14] 80.7% | [15] 101% | [16] 94.7% | [17] 92.7% | [18] 99.6% | [19] 100%

CC/C(=N/NC(N)=O)c1ccccc1
inactive: [1] 91.2% | [2] 104% | [3] 98% | [4] 108% | [5] 102% | [6] 102% | [7] 102% | [8] 99% | [9] 101% | [10] 115% | [11] 91.5% | [12] 106% | [13] 86.4% | [14] 105% | [15] 108% | [16] 94.7% | [17] 105% | [18] 94.2% | [19] 98%

COC(=O)[C@]12CC[C@@H](C)[C@H](C)[C@@H]1C1=CC[C@@H]3[C@@]4(C)CC(=O)[C@H](OC(=O)c5ccco5)[C@@]5(C)COC(=C45)C[C@@]3(C)[C@]1(C)CC2
inactive: [1] 24.1% | [2] 20.1% | [3] 41.7% | [4] 40.4% | [5] 24.9% | [6] 17.3% | [9] 33% | [11] 35.6% | [12] 36% | [13] 29.3% | [14] 38.5% | [15] 25.9% | [16] 28.7% | [17] 13.1% | [18] 25.1% | [19] 24.4%
active: [7] -46.1% | [8] 6.2% | [10] 8.78%

COc1cc2ncnc(Nc3ccc(Oc4ccnc(C)c4)c(C)c3)c2cc1NC(=O)CC1CCSS1 (centres undefined)
active: [1] -72.4% | [2] -80.7% | [3] -3.3% | [4] -32.2% | [5] -13.4% | [6] -50.3% | [7] -89.1% | [8] -87.8% | [9] -66% | [10] -57.7% | [11] -1.66% | [13] -23.7% | [14] -68.6% | [16] 3.34% | [18] -30.8% | [19] -56.8%
inactive: [12] 21.3% | [15] 10.5% | [17] 66.8%

O=C1CNCCN1
inactive: [1] 100% | [2] 100% | [3] 92.6% | [4] 104% | [5] 104% | [6] 96.5% | [7] 101% | [8] 98.5% | [9] 105% | [10] 106% | [11] 101% | [12] 97.8% | [13] 91.7% | [14] 100% | [15] 106% | [16] 93.1% | [17] 98% | [18] 99.7% | [19] 94%

Nc1ncnc2nc(Br)[nH]c12
inactive: [1] 108% | [2] 102% | [3] 87.2% | [4] 101% | [5] 89.4% | [6] 78.3% | [7] 100% | [8] 93.7% | [9] 114% | [10] 102% | [11] 105% | [12] 100% | [13] 101% | [14] 96.2% | [15] 98.7% | [16] 93% | [17] 98.1% | [18] 94.3% | [19] 96.1%

C#CCC(C)(O)/C=C/C1=C(C)CCCC1(C)C (centres undefined)
inactive: [1] 107% | [2] 86.2% | [3] 87% | [4] 95.8% | [5] 86.1% | [6] 77.6% | [7] 98.4% | [8] 96.4% | [9] 101% | [10] 97.4% | [11] 95.8% | [12] 99.2% | [13] 91.3% | [14] 96.7% | [15] 97.3% | [16] 92.4% | [17] 91.3% | [18] 101% | [19] 101%

COc1cc(-c2cc3ncccc3c3nc(N)c4cccnc4c23)cc(OC)c1OC
inactive: [1] 21.5% | [4] 44.5% | [5] 18.9% | [6] 22% | [7] 15.8% | [8] 24.1% | [9] 62.7% | [10] 30.7% | [11] 27.1% | [12] 26.7% | [13] 51.1% | [14] 16.3% | [15] 22.6% | [16] 31.1% | [18] 32.5% | [19] 20.7%
active: [2] 4.14% | [3] 6.07% | [17] -17.6%

CCC1C(=O)COC1=O (centres undefined)
inactive: [1] 103% | [2] 62.7% | [3] 91% | [4] 99.3% | [5] 85% | [6] 74.3% | [7] 102% | [8] 93.2% | [9] 112% | [10] 87% | [11] 95.5% | [12] 104% | [13] 95.7% | [14] 90.5% | [15] 103% | [16] 92.4% | [17] 91.4% | [18] 85.4% | [19] 92.9%
